# Results taken from PubChem BioAssay (EPA / NIEHS).
# Records with an inconclusive call do not appear. The source made the active and inactive calls. Rule for the calls: active = hit-call score of the fitted dose curve at least 0.9, where 1 is the maximum; inconclusive = response in the unintended direction; inactive = score below 0.9.
# Biological target: Estrogen receptor (Homo sapiens) (UniProt P03372)
# Experiment: CCTE_Deisenroth_AIME_384WELL_LUC_Inactive: CCTE's 384-well Estrogen Receptor Transactivation Assay without AIME metabolic competence (ERTA luciferase; metabolism negative), Deisenroth Lab (AID 2284038);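 note: hits raise estrogen receptor luciferase signal so potencies reflect agonists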
# Method: CCTE_Deisenroth_AIME_384WELL (AIME metabolism assay) is a cell-based, single-readout assay that uses VM7Luc4E2, a human mammary gland/breast cell line, with measurements taken at 24 hour after chemical dosing in a 384-well plate.CCTE_Deisenroth_AIME_384WELL_LUC_Inactive is one of four assay components measured or calculated from the CCTE_Deisenroth_AIME_384WELL assay. It is designed to make measurements of luciferase induction, a form of inducible reporter, as detected with bioluminescence signals by luciferase-coupled ATP quantitation technology.CCTE_Deisenroth_AIME_384WELL_LUC_Inactive is a component of the CCTE_Deisenroth_AIME_384WELL assay that measures the effect of retroftting the VM7Luc ERTA assay with the Alginate Immobolization of Metabolic Enzymes (AIME) metabolism method. AIME is optimized to impart phase I hepatic metabolism using phenobarbital/beta-naphthoflavone induced hepatic S9 from male Sprague Dawley rats. Parent chemicals are incubated for 2 hours in the AIME assay prior to transfer to the VM7Luc ERTA assay plate. […] This endpoint evaluates reporter induction in metabolism negative mode. Using a type of inducible reporter in VM7Luc cells, gain-of-signal activity can be used to understand changes in the reporter gene as they relate to xenobiotic metabolism and the gene ESR1. This assay endpoint, CCTE_Deisenroth_AIME_384WELL_LUC_Inactive, was analyzed in the positive analysis fitting direction relative to 17beta-estradiol as the positive control in the ERTA assay. To generalize the intended target to other relatable targets, this assay endpoint is annotated to the nuclear receptor intended target family, where the subfamily is steroidal.
# The AIME procedure consists of a preparative "pre-stamping" step using a barium chloride/poly-L-lysine (PLL) solution followed by "stamping" the lid in alginate-hepatic S9 (metabolism positive) or alginate-water (metabolism negative) to form microspheres. Once stamping is completed, the AIME lids are placed in duplicate microplates (metabolism positive or negative) containing chemical solutions and incubated for two hours to facilitate metabolic reactions. The conditioned medium, containing parent chemical or metabolites, is then transferred to the cell-based VM7Luc Estrogen Receptor Transactivation Assay (ERTA) for 24 hours. A typical experimental design tests a 10-point concentration series (0.002 - 200 uM) for 8 compounds (96-well format)1 or 32 compounds (384-well format)2 in single technical replicate. AIME assay controls include trans-stilbene (bioactivated control) and ethylparaben (bioinactivated control). ERTA assay plate controls include 17-beta estradiol (positive control) and DMSO (solvent control). Experiments typically comprise a minimum of four experimental replicates (n=4).
# Estrogen receptor (Homo sapiens), sequence (P03372 whole entry, looked up): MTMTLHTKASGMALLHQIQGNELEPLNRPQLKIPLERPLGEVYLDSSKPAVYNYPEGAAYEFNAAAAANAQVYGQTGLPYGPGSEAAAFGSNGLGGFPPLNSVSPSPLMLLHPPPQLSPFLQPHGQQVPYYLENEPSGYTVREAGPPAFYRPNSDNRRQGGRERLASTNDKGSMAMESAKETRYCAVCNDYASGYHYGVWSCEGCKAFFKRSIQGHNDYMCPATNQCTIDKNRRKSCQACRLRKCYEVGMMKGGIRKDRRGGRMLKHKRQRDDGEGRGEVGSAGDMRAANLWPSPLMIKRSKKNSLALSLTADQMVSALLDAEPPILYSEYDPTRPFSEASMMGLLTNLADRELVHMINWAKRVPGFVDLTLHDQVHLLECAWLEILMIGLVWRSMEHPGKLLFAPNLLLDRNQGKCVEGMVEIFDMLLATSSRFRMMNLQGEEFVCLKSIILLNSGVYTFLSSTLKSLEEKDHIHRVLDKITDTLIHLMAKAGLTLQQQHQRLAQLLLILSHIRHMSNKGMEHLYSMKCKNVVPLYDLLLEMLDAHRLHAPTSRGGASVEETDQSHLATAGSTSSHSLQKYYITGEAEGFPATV
Compound,AC50,outcome
CCCCCCCCCCCCCCCS(=O)(=O)Oc1ccccc1,9.6 µM (active),
COC(=O)CCCCC(=O)OC,,inactive
ClC1=C(Cl)C(Cl)(Cl)C(Cl)=C1Cl,,inactive
CCCCCCCC(=O)O,,inactive
CC#C[C@]1(O)CC[C@H]2[C@@H]3CCC4=CC(=O)CCC4=C3[C@@H](c3ccc(N(C)C)cc3)C[C@@]21C,,inactive
CCCCC(CC)COC(=O)CCCCC(=O)OCc1ccccc1 (centres undefined),,inactive
COCC(C)OCC(C)O (centres undefined),,inactive
OCCC(F)(F)C(F)(F)C(F)(F)C(F)(F)C(F)(F)C(F)(F)C(F)(F)C(F)(F)F,,inactive
COc1ccc([N+](=O)[O-])cc1N,,inactive
N#C[C@@H]1CC(F)(F)CN1C(=O)CNC1CC2CCC(C1)N2c1ncccn1 (some centres undefined),,inactive
Cc1ccc(S(=O)(=O)O)c(C)c1,,inactive
O=C(O)c1ccccc1C(c1ccc(O)cc1)c1ccc(O)cc1,98.9 µM (active),
OCCC(F)(F)C(F)(F)C(F)(F)C(F)(F)C(F)(F)C(F)(F)F,,inactive
CCCCOCCO,,inactive
CN1CCC[C@H]1c1cccnc1,,inactive
CCCCCCC(=O)O,,inactive
CCN(CC)CCNc1ccc(CNC=O)c2sc3ccc(OC)cc3c(=O)c12,26.2 µM (active),
CCCCCCCCC(=O)O,,inactive
OC1CCCCC1,,inactive
